{"source": "PubChem BioAssay AID651687", "about": "(Broad Institute, 2012)", "note": "Values joined by “and” are separate entries in the source; they are usually repeats but may differ in a detail not shown here. Equal values may be shown once. Among all 350,000 compounds or so, about 600 (0.17%) were called active.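 The calls were made as follows: active = every replicate shows inhibition of at least 40%; inconclusive = mean inhibition at least 40% but some replicate below; inactive = the rest.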 The sample as a whole holds a higher share of actives than the screen did. A structure can be active in one record and inactive in another.", "data": [{"experiment": "inhibitors of PGC1a acetylation signal, primary screen, cell-based, U2OS, AlphaScreen, inhibitor mode (AID 651687);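 also: 0% = neutral control wells and 100% = positive control wells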", "details": "AlphaScreen anti-acetyl-lysine, at 15.6 µM, stronger effect = higher value, with virally co-expressed GCN5 acetyltransferase", "values": [{"smiles": "COc1ccccc1C#Cc1cnc2c(c1)C(=O)N([C@@H](C)CO)C[C@@H](C)[C@H](CN(C)C(=O)CN(C)C)O2", "inhibition": "-1.48% (inactive)"}, {"smiles": "C[C@H](CO)N1C[C@H](C)[C@@H](CN(C)Cc2ccc(C(F)(F)F)cc2)Oc2ccc(NC(=O)Cn3cnnn3)cc2CC1=O", "inhibition": "6.38% (inactive)"}, {"smiles": "C/C(=C\\c1ccccc1)C1NC(=O)c2c(sc3c2CCCC3)N1", "note": "(stereo not given)", "inhibition": "6.29% (inactive)"}, {"smiles": "Cc1noc(C)c1NC(=O)Nc1ccc2c(c1)C(=O)N([C@@H](C)CO)C[C@H](C)[C@@H](CN(C)C(=O)Nc1ccccc1)O2", "inhibition": "-6.84% (inactive)"}, {"smiles": "CC/C(=N\\NC(=O)c1ccccc1Cl)c1ccc(Br)s1", "inhibition": "82.8% (active)"}, {"smiles": "CCCN(C)C[C@@H]1OCCCC[C@@H](C)Oc2ccc(NC(=O)Nc3ccc(C(F)(F)F)cc3)cc2C(=O)N([C@H](C)CO)C[C@H]1C", "inhibition": "-1.97% (inactive)"}, {"smiles": "Cc1ccc(C(=O)C[n+]2cc(-c3ccccc3)n3c2CCCCC3)cc1", "inhibition": "20.9% (inactive)"}, {"smiles": "Cc1noc(C)c1S(=O)(=O)Nc1ccc2c(c1)CC(=O)N([C@H](C)CO)C[C@@H](C)[C@@H](CN(C)C)O2", "inhibition": "4.76% (inactive)"}, {"smiles": "C[C@H](CO)N1C[C@H](C)[C@H](CN(C)S(=O)(=O)c2cn(C)cn2)Oc2c(NC(=O)c3ccncc3)cccc2C1=O", "inhibition": "-3.09% (inactive)"}, {"smiles": "CO[C@@H]1CN(C)C(=O)c2ccc(NS(=O)(=O)c3c(C)noc3C)cc2OC[C@H](C)NC[C@@H]1C", "inhibition": "14.4% (inactive)"}, {"smiles": "C[C@@H]1CN([C@H](C)CO)S(=O)(=O)c2ccc(C#CC3CCCC3)cc2O[C@@H]1CN(C)Cc1cccnc1", "inhibition": "-39.6% (inactive)"}, {"smiles": "Cn1cnc(S(=O)(=O)N2CC[C@@H]3[C@H]2c2cc(C#Cc4cccc(F)c4)ccc2N[C@@H]3CO)c1", "inhibition": "-5.83% (inactive)"}, {"smiles": "O=C(C1CCCCC1)N1C[C@@H]2N[C@H](C1)C2c1ccc(-c2cccc(F)c2)cc1", "note": "(stereo not given in full)", "inhibition": "-62.3% (inactive) and -12.6% (inactive)"}, {"smiles": "Cc1noc(C)c1NC(=O)N(C)C[C@@H]1OCCCC[C@H](C)Oc2ccc(NS(=O)(=O)c3c(C)noc3C)cc2C(=O)N([C@@H](C)CO)C[C@@H]1C", "inhibition": "-1.1% (inactive)"}, {"smiles": "CCN1[C@@H]2Cn3c(ccc(-c4cccnc4)c3=O)[C@H]1[C@@H](C(=O)NC1CCCCC1)[C@@H]2CO", "inhibition": "1.27% (inactive)"}, {"smiles": "O=C(Nc1ccc2ccccc2c1[N+](=O)[O-])c1ccccc1", "inhibition": "14% (inactive)"}, {"smiles": "CC(C)NC(=O)Nc1ccc2c(c1)C(=O)N([C@H](C)CO)C[C@H](C)[C@@H](CN(C)Cc1ccc3c(c1)OCO3)OCCCC[C@H](C)O2", "inhibition": "4.63% (inactive)"}, {"smiles": "C/C=C/c1ccccc1[C@@H]1[C@@H](C#N)N(C(=O)Cc2ccccn2)[C@H]1CO", "inhibition": "-0.046% (inactive)"}, {"smiles": "COc1ccccc1C(=O)Nc1ccc2c(c1)OC[C@@H](C)NC[C@H](C)[C@@H](OC)CN(C)C2=O", "inhibition": "-5.63% (inactive)"}, {"smiles": "C[C@@H]1CN([C@H](C)CO)S(=O)(=O)c2ccc(C#CC3CCCC3)cc2O[C@@H]1CN(C)Cc1ccccc1C(=O)O", "inhibition": "-5.77% (inactive)"}, {"smiles": "COc1ccc(-c2ccc(CCC(=O)O)n2-c2ccc(O)cc2)cc1", "inhibition": "1.05% (inactive)"}, {"smiles": "COc1ccc(NC(=O)N2CC[C@@H]3[C@@H](CO)N(C)c4ccc(-c5cccc(F)c5)cc4[C@@H]32)cc1", "inhibition": "10.2% (inactive)"}, {"smiles": "CC(C)NC(=O)Nc1ccc2c(c1)C(=O)N([C@@H](C)CO)C[C@@H](C)[C@H](CN(C)S(=O)(=O)c1ccccc1)OCCCC[C@@H](C)O2", "inhibition": "124% (active)"}, {"smiles": "CN(C)C(=O)c1cccc(-c2ccc(C3[C@@H]4CN(S(=O)(=O)c5ccc(F)cc5)C[C@H]3N4)cc2)c1", "note": "(stereo not given in full)", "inhibition": "-5.35% (inactive) and -8.12% (inactive)"}, {"smiles": "Cc1ccc(S(=O)(=O)NC[C@H]2CC[C@@H]3[C@@H](CN3Cc3ccccc3C(=O)O)O2)cc1", "inhibition": "-6.11% (inactive)"}, {"smiles": "CC(C)NC(=O)Nc1ccc2c(c1)C(=O)N([C@@H](C)CO)C[C@@H](C)[C@@H](CN(C)S(=O)(=O)c1ccc(F)cc1)OCCCC[C@H](C)O2", "inhibition": "-0.972% (inactive)"}, {"smiles": "COc1ccc(-c2ccc3c(c2)[C@@H]2[C@@H](CCN2C(=O)c2cccc(F)c2)[C@H](CO)N3)cc1", "inhibition": "6.58% (inactive)"}, {"smiles": "N#Cc1ccc(-c2ccc(C3[C@@H]4CN(S(=O)(=O)c5ccc(F)cc5)C[C@H]3N4)cc2)cc1", "note": "(stereo not given in full)", "inhibition": "-1.35% (inactive) and 58.1% (active)"}, {"smiles": "COc1ccc(NC(=O)N2C[C@H](O)COC[C@H]3O[C@@H](CC(=O)NC4Cc5ccccc5C4)CC[C@@H]32)cc1", "inhibition": "1.58% (inactive)"}, {"smiles": "N#Cc1ccc(-c2ccc(C3[C@@H]4CN(S(=O)(=O)c5ccccc5F)C[C@H]3N4)cc2)cc1", "note": "(stereo not given in full)", "inhibition": "-0.54% (inactive) and -4.45% (inactive)"}, {"smiles": "Cc1nc2ccccc2c(=O)n1NC(=O)c1ccc(Cl)c([N+](=O)[O-])c1", "inhibition": "44.8% (active)"}, {"smiles": "C[C@@H]1CCCCO[C@@H](CN(C)C(=O)c2ccccc2)[C@H](C)CN([C@@H](C)CO)C(=O)c2cc(NS(C)(=O)=O)ccc2O1", "inhibition": "-1.5% (inactive)"}, {"smiles": "CCCN1C[C@@H](C)[C@@H](OC)CN(C)C(=O)c2cc(NC(=O)C3CCC3)ccc2OC[C@H]1C", "inhibition": "-10.1% (inactive)"}, {"smiles": "O=C(Nc1ccc(C(F)(F)F)cc1)N[C@@H]1CC[C@H](CCNC(=O)c2ccccc2F)O[C@H]1CO", "inhibition": "10.8% (inactive)"}, {"smiles": "C[C@H](O)C#Cc1ccc([C@H]2[C@H](CO)N3CCCCN(C(=O)c4ccc(F)cc4)C[C@@H]23)cc1", "inhibition": "-4.78% (inactive)"}, {"smiles": "C[C@@H]1CN([C@H](C)CO)C(=O)c2cc(NC(=O)c3ccccc3)ccc2O[C@@H](C)CCCCO[C@H]1CN(C)S(=O)(=O)c1ccccc1", "inhibition": "0.633% (inactive)"}, {"smiles": "Cc1ccccc1-c1ccc([C@H]2[C@@H](CO)N3C(=O)CN(C(=O)c4ccncc4)C[C@H]23)cc1", "inhibition": "-5.89% (inactive)"}, {"smiles": "C[C@@H]1CN([C@H](C)CO)C(=O)c2cc(NC(=O)c3ccccc3)ccc2O[C@@H](C)CCCCO[C@H]1CN(C)C(=O)c1ccncc1", "inhibition": "8.37% (inactive)"}, {"smiles": "COc1ccc(-c2ccc(CCC(=O)O)n2NC(=O)c2ccc(C(C)(C)C)cc2)cc1", "inhibition": "43.5% (active)"}, {"smiles": "Cc1cccc(-c2ccc(C3[C@@H]4CN(C(=O)Nc5ccc(C(F)(F)F)cc5)C[C@H]3N4)cc2)c1", "note": "(stereo not given in full)", "inhibition": "92.4% (active) and 92.8% (active)"}, {"smiles": "COc1ccc(N2CCC(N3CCN(C)C(CCO)C3)CC2)cc1", "note": "(stereo not given)", "inhibition": "0.824% (inactive)"}, {"smiles": "N=C1C(c2nc3ccccc3s2)=C(O)CN1NC(=O)c1ccc([N+](=O)[O-])cc1", "inhibition": "100% (active)"}, {"smiles": "COc1ccc2c3c(n(C)c2c1)[C@@H](CO)N(C(=O)CN1CCOCC1)CC31CCN(C(=O)C2CC2)CC1", "inhibition": "5.01% (inactive)"}, {"smiles": "Cc1cc(C(=O)Nc2cccc3c2O[C@@H](CN(C)S(=O)(=O)c2ccc(F)cc2)[C@@H](C)CN([C@H](C)CO)C3=O)n(C)n1", "inhibition": "4.7% (inactive)"}, {"smiles": "CCCN1C[C@@H](C)[C@@H](OC)CN(C)C(=O)c2cc(NC(=O)c3ccccc3)ccc2OC[C@H]1C", "inhibition": "-3.59% (inactive)"}, {"smiles": "CC(C)CC#Cc1ccc2c(c1)O[C@H](CN(C)C(=O)C1CC1)[C@@H](C)CN([C@@H](C)CO)S2(=O)=O", "inhibition": "3.73% (inactive)"}, {"smiles": "COCC(=O)Nc1ccc2c(c1)[C@H]1C[C@H](CC(=O)NCc3cccnc3)O[C@H](CO)[C@H]1O2", "inhibition": "5.71% (inactive)"}, {"smiles": "Cc1ccc(S(=O)(=O)N[C@@H]2CC[C@@H](CCn3cc(C(C)C)nn3)O[C@H]2CO)cc1", "inhibition": "-5.62% (inactive)"}, {"smiles": "Cc1ccnc(NC(=O)c2ccc(Cl)c([N+](=O)[O-])c2)c1", "inhibition": "3% (inactive)"}, {"smiles": "CC(C)NC(=O)Nc1ccc2c(c1)C(=O)N([C@@H](C)CO)C[C@H](C)[C@H](CN(C)S(=O)(=O)c1ccc(Cl)cc1)OCCCC[C@H](C)O2", "inhibition": "-18.6% (inactive)"}, {"smiles": "COc1ccc(S(=O)(=O)Nc2ccc3c(c2)C(=O)N([C@H](C)CO)C[C@H](C)[C@@H](CN(C)C)OCCCC[C@H](C)O3)cc1", "inhibition": "-0.646% (inactive) and 1.73% (inactive)"}, {"smiles": "O=C(CC1CC1)N1CC[C@@H]2[C@@H](CO)Nc3ccc(-c4ccccc4)cc3[C@@H]21", "inhibition": "-14.4% (inactive)"}, {"smiles": "C[C@@H]1CN([C@H](C)CO)C(=O)c2cccc(NC(=O)c3nc4ccccc4s3)c2O[C@@H]1CN(C)Cc1ccc(Oc2ccccc2)cc1", "inhibition": "16.2% (inactive)"}, {"smiles": "O=C(O)C[C@H]1C[C@@H]2c3cc(NC(=O)Nc4ccc(C(F)(F)F)cc4)ccc3O[C@@H]2[C@@H](CO)O1", "inhibition": "-2.34% (inactive)"}, {"smiles": "O=C(C[C@@H]1C[C@@H]2c3cc(NC(=O)Nc4ccccc4F)ccc3O[C@@H]2[C@@H](CO)O1)NCCc1ccccc1", "inhibition": "9.83% (inactive)"}, {"smiles": "COc1ccc(NC(=O)Nc2ccc3c(c2)C(=O)N([C@@H](C)CO)C[C@H](C)[C@@H](CN(C)S(=O)(=O)c2ccc(Cl)cc2)O3)cc1", "inhibition": "-2.11% (inactive)"}, {"smiles": "CO[C@@H]1CN(C)C(=O)c2ccc(NS(=O)(=O)c3cn(C)cn3)cc2OC[C@H](C)N(CCC(F)(F)F)C[C@@H]1C", "inhibition": "-2.06% (inactive)"}, {"smiles": "CCC(=O)N1CC(=O)N2[C@@H](CO)[C@H](c3ccc(C#CCC(C)C)cc3)[C@@H]2C1", "inhibition": "-4.62% (inactive)"}, {"smiles": "N#CC1=C(N)Oc2cc(N)ccc2C1c1ccccc1", "note": "(stereo not given)", "inhibition": "-1.66% (inactive)"}, {"smiles": "S=C1NC(c2ccccc2)=NCN1c1ccc(Br)cc1", "inhibition": "80.9% (active)"}, {"smiles": "C[C@@H]1CN([C@@H](C)CO)C(=O)c2cc(/C=C/c3ccccc3)cnc2O[C@H]1CN(C)C(=O)Nc1ccc(C(F)(F)F)cc1", "inhibition": "-1.88% (inactive)"}, {"smiles": "COc1ccc(S(=O)(=O)N(C)C[C@H]2OCCCC[C@@H](C)Oc3ccc(NS(=O)(=O)c4ccc(C)cc4)cc3C(=O)N([C@@H](C)CO)C[C@@H]2C)cc1", "inhibition": "0.06% (inactive)"}, {"smiles": "C[C@H]1CN([C@@H](C)CO)C(=O)c2cc(NC(=O)Nc3ccccc3)ccc2O[C@H]1CN(C)S(C)(=O)=O", "inhibition": "-6.24% (inactive)"}, {"smiles": "O=C(Nc1ncccc1O)c1ccc(C(=O)c2ccccc2)cc1", "inhibition": "5.14% (inactive)"}, {"smiles": "CO[C@H](C(=O)N(C)C[C@@H]1OCc2ccccc2-c2c(n(C)c3ccccc23)C(=O)N([C@@H](C)CO)C[C@H]1C)c1ccccc1", "inhibition": "-1.42% (inactive)"}]}]}
